The text below walks through data of PubChem BioAssay AID1159580 (chemical genetic matrix, 2015).

The test in a line: chemical genetic growth profiling, strain panel (AID 1159580).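 Also: tested at 20 µM; growth read once vehicle control cultures reached saturation at 30 °C; 1 = growth at the plate median or of vehicle wells; lower values mean less growth of the strain.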 Particulars: S. cerevisiae deletion strains, growth OD.
The mark [1] stands for this setting: locus YAL013W, strain DEP1, hits give low values.
[2] abbreviates: locus YBR229C, strain ROT2, hits give low values.
The mark [3] stands for this setting: locus YDL101C, strain DUN1, hits give low values.
[4] abbreviates: locus YDR150W, strain NUM1, hits give low values.
Where [5] appears, read: locus YEL061C, strain CIN8, hits give low values.
Where [6] appears, read: locus YGR078C, strain PAC10, hits give low values.
[7] abbreviates: locus YHR030C, strain SLT2, hits give low values.
Setting [8] is: locus YHR087W, strain rtc3, hits give low values.
[9] abbreviates: locus YJR043C, strain POL32, hits give low values.
The mark [10] stands for this setting: locus YJR075W, strain HOC1, hits give low values.
[11] abbreviates: locus YLR039C, strain RIC1, hits give low values.
Setting [12] is: locus YLR058C, strain SHM2 (second series), hits give low values.
The mark [13] stands for this setting: locus YLR085C, strain ARP6, hits give low values.
Setting [14] is: locus YLR262C, strain YPT6, hits give low values.
[15] abbreviates: locus YML094W, strain GIM5, hits give low values.
[16] abbreviates: locus YMR219W, strain ESC1, hits give low values.
[17] abbreviates: locus YMR263W, strain SAP30, hits give low values.
[18] abbreviates: locus YNL153C, strain GIM3, hits give low values.
Where [19] appears, read: locus YNL298W, strain CLA4 (second series), hits give low values.
[20] abbreviates: locus YNL322C, strain KRE1, hits give low values.
[21] abbreviates: locus YNR030W, strain Alg12, hits give low values.
[22] abbreviates: locus YPL055C, strain LGE1, hits give low values.
[23] abbreviates: locus YPL241C, strain CIN2, hits give low values.
[24] abbreviates: locus YPR135W, strain CTF4, hits give low values.
The mark [25] stands for this setting: locus YGR229C, strain SMI1, hits give low values.
Where [26] appears, read: locus YAL040C, strain CLN3, hits give low values.
The mark [27] stands for this setting: locus YCL061C, strain MRC1 (second series), hits give low values.
[28] abbreviates: locus YDR363W, strain ESC2, hits give low values.
[29] abbreviates: locus YER002W, strain NOP16, hits give low values.
Where [30] appears, read: locus YMR307W, strain GAS1, hits give low values.
Setting [31] is: locus YNL175C, strain NOP13, hits give low values.
Setting [32] is: locus YNL197C, strain WHI3, hits give low values.
The mark [33] stands for this setting: locus YNL224C, strain SQS1, hits give low values.
Setting [34] is: locus YOR083W, strain WHI5 (second series), hits give low values.

Among all 5,500 compounds or so, about 2,000 (36%) were called active. About 18% were inconclusive and are not listed. The list shows a part of the results. A number with no mark means an inactive call. Rule as the data show it: active = normalized growth mostly below about 0.91 (no sharp cut-off); inconclusive = no clear call, values can overlap the other calls; inactive = mostly above about 0.92.

In the case of `O=[N+]([O-])c1cc(C(F)(F)F)ccc1NCCCn1ccnc1`, the normalized growth was 1.01 under setting [1]; 1.01 under setting [2]; 1.06 under setting [3]; 0.976 (locus YDL134C, strain PPH21, hits give low values); 1.04 under setting [4]; 0.988 under setting [5]. Besides, the normalized growth was 1.03 under setting [6]; 1.1 under setting [7]; 0.965 under setting [8]; 1.04 under setting [9]; 1.04 under setting [10]; 0.994 (locus YKL190W, strain CNB1, hits give low values). Moreover, the normalized growth was 1.08 under setting [11]; 1 under setting [12]; 1.03 under setting [13]; 1 under setting [14]; 1.01 under setting [15]; 0.991 under setting [16]. Besides, the normalized growth is, setting by setting: under setting [17], 1.03; under setting [18], 1.04; under setting [19], 1.01; under setting [20], 0.98; under setting [21], 1.01; under setting [22], 0.991. For the same compound, the normalized growth was 1.03 under setting [23] and 1.07 under setting [24].

As for `O=C(NCCNc1ccc(C(F)(F)F)cc1[N+](=O)[O-])c1cccs1`, the normalized growth was 0.974 under setting [1]; 0.972 under setting [2]; 0.983 (locus YCL061C, strain MRC1, hits give low values); 0.93 under setting [3]; 0.931 under setting [4]; 0.948 under setting [5]. Moreover, the normalized growth under setting [6] is 0.967; the normalized growth under setting [25] was 0.974; the normalized growth under setting [7] was 0.673 (active); the normalized growth under setting [8] is 0.973; the normalized growth under setting [9] was 0.978; the normalized growth under setting [10] was 0.998. Besides, the normalized growth was 0.838 under setting [11]; 0.967 under setting [12]; 0.775 (active) under setting [13]; 0.915 under setting [14]; 0.841 (active) under setting [15]; 0.982 under setting [16]. Moreover, the normalized growth is, setting by setting: under setting [17], 1.02; under setting [18], 0.976; under setting [19], 0.863; under setting [20], 0.988; under setting [21], 0.911; (locus YOL006C, strain TOP1, hits give low values) 0.778. In addition, the normalized growth under setting [22] was 0.771 (active), the normalized growth under setting [23] was 1.13 and the normalized growth under setting [24] is 0.743.

For `CCOC(=O)c1ncn2c1[C@@H]1CCCN1C(=O)c1cc(OC)ccc1-2`, the normalized growth by setting is: under setting [26], 0.938; under setting [27], 1.01; under setting [28], 1; under setting [29], 1.01; under setting [25], 1.05; under setting [30], 0.981. Also, the normalized growth by setting is: under setting [31], 1.04; under setting [32], 1.03; under setting [33], 1.01; under setting [20], 1.02; under setting [34], 1.04; under setting [22], 1.05. Moreover, the normalized growth under setting [23] was 1.01.

With `CCCN(CCC)[C@H]1CCc2c(F)ccc(O)c2C1`, the normalized growth is 1 under setting [27]; 1.01 under setting [28]; 0.998 under setting [29]; 1.02 under setting [25]; 1.01 under setting [10]; 0.993 under setting [30]. Further, the normalized growth is, setting by setting: (locus YNL128W, strain TEP1, hits give low values) 0.428 (active); under setting [32], 0.979; under setting [33], 0.995; under setting [34], 1.01; under setting [23], 1.

As to `CCCN(CCC)[C@@H]1CCc2cccc(O)c2C1`, the normalized growth was 1.04 under setting [26]; 0.995 under setting [27]; 0.989 under setting [4]; 0.997 under setting [28]; 0.977 under setting [29]; 0.981 under setting [6]. For the same compound, the normalized growth runs as follows: under setting [25], 1.07; under setting [10], 1.02; under setting [17], 1; under setting [30], 1.03; under setting [18], 0.953; under setting [31], 0.998. Besides, the normalized growth is 0.974 under setting [32]; 1 under setting [33]; 1.01 under setting [34]; 1.01 under setting [22]; 1 under setting [23].

Regarding `CCCN(CCC)[C@@H]1CCc2c(F)ccc(O)c2C1`, the normalized growth was 1.01 under setting [1]; 1.01 under setting [26]; 1.01 under setting [27]; 0.983 under setting [4]; 1.01 under setting [28]; 1 under setting [29]. In addition, the normalized growth under setting [10] was 1.02; the normalized growth under setting [17] is 1.01; the normalized growth under setting [30] is 1; the normalized growth under setting [32] is 0.992; the normalized growth under setting [33] was 0.999; the normalized growth under setting [34] is 1.01. Also, the normalized growth under setting [22] is 1.01 and the normalized growth under setting [23] is 1.

For the compound `CN(C)CC(=O)OC[C@@H](O)[C@@H](O)[C@H](O)[C@@H](O)C(=O)O`, the normalized growth runs as follows: under setting [7], 0.956; (locus YHR079C, strain IRE1, hits give low values) 0.944; (locus YJL095W, strain BCK1, hits give low values) 0.954; (locus YJR066W, strain TOR1, hits give low values) 0.924; (locus YLR113W, strain HOG1, hits give low values) 0.956; (locus YNL183C, strain NPR1, hits give low values) 0.896. For the same compound, the normalized growth was 0.964 (locus YOR231W, strain MKK1, hits give low values) and 0.969 (locus YPL256C, strain CLN2, hits give low values).
